From the antibiotic and cytotoxicity screens of Wong et al. (2023)
About 1,500 (3.8%) of roughly 39,000 compounds were called active. What follows is part of a selection rich in actives, with near analogues and random picks from the rest.

The molecules below were run on HSkMC (human skeletal muscle cells) (assay: cytotoxicity call (relative viability < 0.9)). Conditions: 10 µM.

Structure (SMILES)	cytotoxicity call
CCCCCCCCCCCCCCCCOCCCOP(=O)(O)CO[C@H](CO)Cn1ccc(N)nc1=O	inactive
CC[C@H]1CN(C)N1C(=O)[C@@H]1CCCO1	inactive
O=C(C[C@@H]1C=C[C@H](NC(=O)c2ccc3c(c2)OCO3)[C@H](CO)O1)NCc1ccc(Oc2ccccc2)cc1	inactive
C[C@H]1CN([C@@H](C)CO)C(=O)c2cc(C#CCN(C)C)cnc2O[C@@H]1CN(C)C(=O)c1cnccn1	inactive
CO[C@@H]1CN(C)C(=O)c2ccc(NC(=O)Nc3ccccc3)cc2OC[C@@H](C)N(C(=O)CN(C)C)C[C@H]1C	inactive
C[C@@H]1CN([C@@H](C)CO)C(=O)c2cccc(N(C)C)c2O[C@H]1CN(C)S(=O)(=O)c1ccc(Cl)cc1	inactive
C[C@@H]1CN([C@H](C)CO)C(=O)c2cccc(NC(=O)Nc3ccc(F)cc3)c2O[C@@H]1CN(C)Cc1ccc(Cl)c(Cl)c1	inactive
COc1ccccc1-c1cccc(-c2nc(C(=O)NCc3ccncc3)cc3c2[C@H](CCO)N([S@@](=O)C(C)(C)C)C3)c1	active
C[C@H](CO)N1C[C@H](C)[C@@H](CN(C)Cc2ccc(C(F)(F)F)cc2)Oc2ccc(NC(=O)Cn3cnnn3)cc2CC1=O	inactive
O=C(Cn1cc(COc2ccc3ccccc3c2)nn1)NS(=O)(=O)c1ccccc1OC(F)(F)F	inactive
CC1(C)CCC2(C(=O)O)CCC3(C)C(=CCC4C5(C)CCC(O)C(C)(C)C5CCC43C)C2C1 (stereo not given)	inactive
Cc1ccc(S(=O)(=O)Nc2ccc3c(c2)C(=O)N([C@H](C)CO)C[C@@H](C)[C@@H](CN(C)Cc2ccc(-c4ccccc4)cc2)O3)cc1	active
NNC(=O)[C@H]1C[C@H]2C[C@@H]1C[C@@H]2C(=O)NN	inactive
C[C@H](CO)N1C[C@H](C)[C@@H](CN(C)C(=O)Nc2ccc(C(F)(F)F)cc2)OCc2cn(nn2)CCCC1=O	inactive
C[C@H]1CN([C@@H](C)CO)C(=O)Cc2cc(NC(=O)Nc3ccc(F)cc3)ccc2O[C@H]1CN(C)Cc1ccc(Cl)c(Cl)c1	active
COc1ccc(NC(=O)N(C)C[C@@H]2OCc3cnnn3CCCC(=O)N([C@H](C)CO)C[C@@H]2C)c(OC)c1	inactive
Cc1ccccc1S(=O)(=O)N1C[C@H](O)COC[C@@H]2O[C@@H](CC(=O)NCc3ccccc3Cl)CC[C@H]21	inactive
COc1ccc(NC(=O)N(C)C[C@@H]2Oc3ccc(NS(=O)(=O)c4c(C)noc4C)cc3CC(=O)N([C@H](C)CO)C[C@H]2C)cc1	inactive
Cc1noc(C)c1NC(=O)Nc1ccc2c(c1)C(=O)N([C@H](C)CO)C[C@@H](C)[C@H](CN(C)Cc1ccc(Cl)c(Cl)c1)OCCCC[C@@H](C)O2	inactive
C[C@H]1CN([C@@H](C)CO)C(=O)Cc2cc(NC(=O)Nc3cccc4ccccc34)ccc2O[C@@H]1CN(C)Cc1ccc(-c2ccccc2)cc1	active
C[C@@H]1CN([C@@H](C)CO)C(=O)c2cc(NC(=O)Nc3ccc(C(F)(F)F)cc3)ccc2O[C@H]1CN(C)S(=O)(=O)c1ccc(Cl)cc1	inactive
COc1ccccc1CNC(=O)C[C@H]1C[C@@H]2c3cc(NC(=O)c4cccnc4)ccc3O[C@@H]2[C@H](CO)O1	inactive
C[C@H](CO)N1C[C@H](C)[C@H](CN(C)CC2CCCCC2)OCCCC[C@H](C)Oc2ccc(NC(=O)c3ccncc3)cc2C1=O	inactive
CCC[C@@H]1C[C@@H](C(=O)N[C@H]([C@H]2O[C@H](SC)[C@H](O)[C@@H](O)[C@H]2O)[C@@H](C)Cl)N(C)C1	inactive

Structure (SMILES)	cytotoxicity call
CCS(=O)(=O)N1C[C@]2(CN(C2)C(=O)c2ccc3c(c2)OCO3)c2c(n(c3cc(ccc23)OC)C)[C@@H]1CO	inactive
Cc1ccc(NC(=O)c2ccc(CN3CC[C@H](N(C)C)C3)c(C(F)(F)F)c2)cc1Nc1nccc(-c2cncnc2)n1	active
C[C@H]1CCCCO[C@@H](CN(C)C(=O)NC2CCCCC2)[C@@H](C)CN([C@@H](C)CO)C(=O)c2cc(NC(=O)Nc3ccc(C(F)(F)F)cc3)ccc2O1	inactive
COc1cc2nc(N3CCN(C(=O)c4ccco4)CC3)nc(N)c2cc1OC.Cl	inactive
C[C@@H]1CN([C@@H](C)CO)C(=O)Cc2cc(NC(=O)Cc3cn(C)c4ccccc34)ccc2O[C@@H]1CN(C)S(=O)(=O)c1cn(C)cn1	inactive
CCCC[P+](CCCC)(CCCC)Cc1ccc(NC(=O)[C@@H](Cc2ccc3ccccc3c2)N=C(NC2CCCCC2)NC2CCCCC2)cc1	active
COc1ccc2c3c([nH]c2c1)[C@H](CO)N(C[C@]13CCN(CC1)CC1CCCC1)C(=O)CN1CCOCC1	inactive
C=c1ccc(C)cc1=C1NN=C(NC(=O)c2ccc(S(=O)(=O)N(CCOC)CCOC)cc2)O1	active
C[C@@H]1CN([C@H](C)CO)C(=O)c2cc(NC(=O)Nc3cccc4ccccc34)ccc2O[C@@H](C)CCCCO[C@@H]1CN(C)S(=O)(=O)c1ccc(F)cc1	inactive
O=C1O[C@H](c2ccccc2)[C@H](c2ccccc2)N2[C@H]1[C@@H](C(=O)NC[C@@H](O)c1ccccc1)[C@]1(C(=O)Nc3ccc(C#CC4=CCCCC4)cc31)[C@H]2c1ccccc1OCCO	active
C[C@@H]1CN([C@H](C)CO)C(=O)c2cc(NC(=O)Nc3cccc4ccccc34)ccc2O[C@@H](C)CCCCO[C@@H]1CN(C)CC1CCCCC1	active
C[C@@H]1CN([C@H](C)CO)C(=O)Cc2cc(NS(=O)(=O)c3cn(C)cn3)ccc2O[C@@H]1CN(C)Cc1ccc(C(=O)O)cc1	inactive
COc1ccc(NC(=O)Nc2ccc3c(c2)C(=O)N([C@@H](C)CO)C[C@@H](C)[C@@H](CN(C)C(=O)Nc2cccc4ccccc24)O3)cc1	active
CCCNC(=O)N[C@@H]1C=C[C@@H](CC(=O)N2CCN(C)CC2)O[C@@H]1CO	inactive
COc1ccc(S(=O)(=O)Nc2ccc3c(c2)CC(=O)N([C@@H](C)CO)C[C@H](C)[C@H](CN(C)Cc2ccc(Oc4ccccc4)cc2)O3)cc1	active
C[C@@H]1CCCCO[C@H](CN(C)C(=O)Cc2ccccc2)[C@H](C)CN([C@@H](C)CO)C(=O)c2cc(NC(=O)Cc3ccccc3)ccc2O1	inactive
CC(C)/C(=N/O)c1ccccc1	inactive
C[C@H]1CN([C@@H](C)CO)C(=O)Cc2cc(NC(=O)Cc3ccccc3)ccc2O[C@H]1CN(C)C(=O)Nc1cccc2ccccc12	inactive
C[C@@H]1CN([C@H](C)CO)C(=O)c2cc(NC(=O)CCN3CCOCC3)ccc2O[C@H]1CN(C)S(=O)(=O)c1ccccc1	inactive
C[C@@H]1CN([C@@H](C)CO)C(=O)c2cc(NC(=O)Nc3ccc(F)cc3)ccc2O[C@@H](C)CCCCO[C@@H]1CN(C)C(=O)C1CCCCC1	inactive
Cc1ccc(S(=O)(=O)Nc2ccc3c(c2)C(=O)N([C@@H](C)CO)C[C@@H](C)[C@@H](CN(C)Cc2ccc(Cl)c(Cl)c2)OCCCC[C@@H](C)O3)cc1	active
COC1=CC(=O)C(O)=CC1=CC=Cc1ccccc1	active
C[C@@H]1CN([C@@H](C)CO)C(=O)c2cc(NC(=O)Nc3ccc(C(F)(F)F)cc3)ccc2O[C@@H](C)CCCCO[C@@H]1CN(C)Cc1ccc(C(F)(F)F)cc1	inactive
COc1ccc2c3c([nH]c2c1)[C@H](CO)N(C[C@]13CCN(CC1)C(=O)c1cnccn1)C(=O)c1cnccn1	inactive

Structure (SMILES)	cytotoxicity call
C[C@H](CO)N1C[C@H](C)[C@H](CN(C)S(=O)(=O)c2ccccc2)Oc2ccc(NC(=O)Cn3cnnn3)cc2CC1=O	inactive
C[C@@H]1CN([C@H](C)CO)C(=O)Cc2cc(NS(=O)(=O)c3ccc(Cl)cc3)ccc2O[C@@H]1CN(C)C(=O)Nc1cccc2ccccc12	inactive
C[C@@H]1CN([C@@H](C)CO)C(=O)c2cc(NC(=O)Nc3ccc(C(F)(F)F)cc3)ccc2O[C@@H]1CN(C)S(=O)(=O)c1ccc(F)cc1	inactive
COc1ccc2c3c([nH]c2c1)[C@@H](CO)N(C[C@]13CN(CC2CCCCC2)C1)C(=O)Nc1cccc(c1)F	active
C[C@@H]1CN([C@H](C)CO)C(=O)c2cc(NS(=O)(=O)c3cn(C)cn3)ccc2O[C@@H]1CN(C)Cc1ccc(C(=O)Nc2ccccc2N)cc1	inactive
Cc1noc(C)c1NC(=O)Nc1ccc2c(c1)C(=O)N([C@H](C)CO)C[C@@H](C)[C@H](CN(C)C(=O)Nc1c(C)noc1C)OCCCC[C@@H](C)O2	inactive
C=CCNC(=O)[C@H]1[C@@H]2C(=O)O[C@@H](c3ccccc3)[C@@H](c3ccccc3)N2[C@@H](c2ccccc2OCCO)[C@]12C(=O)Nc1ccc(C#CC3(O)CCCCCC3)cc12	inactive
CCCCc1oc2ccc(NS(C)(=O)=O)cc2c1C(=O)c1ccc(OCCCN(CCCC)CCCC)cc1	active
Cc1noc(C)c1S(=O)(=O)Nc1ccc2c(c1)CC(=O)N([C@@H](C)CO)C[C@@H](C)[C@@H](CN(C)Cc1ccccc1)O2	inactive
COc1ccc(S(=O)(=O)N(C)C[C@@H]2Oc3ccc(NS(=O)(=O)c4cccs4)cc3C(=O)N([C@@H](C)CO)C[C@@H]2C)cc1	inactive
C[C@@H]1CCCCO[C@H](CN(C)Cc2ccccc2)[C@H](C)CN([C@@H](C)CO)C(=O)c2cc(NC(=O)Nc3cccc4ccccc34)ccc2O1	active
C[C@@H]1CN([C@H](C)CO)C(=O)c2cc(C#Cc3ccccc3F)cnc2O[C@H]1CN(C)S(=O)(=O)c1ccccc1F	inactive
C[C@@H]1CCCCO[C@H](CN(C)Cc2ccc(Cl)c(Cl)c2)[C@H](C)CN([C@@H](C)CO)C(=O)c2cc(NC(=O)C3CCCCC3)ccc2O1	inactive
C[C@@H]1CN([C@H](C)CO)C(=O)c2cc(NC(=O)c3ccccc3)ccc2O[C@@H](C)CCCCO[C@H]1CN(C)Cc1ccc(Cl)c(Cl)c1	inactive
COc1ccc(NC(=O)Nc2ccc3c(c2)C(=O)N([C@@H](C)CO)C[C@H](C)[C@@H](CN(C)Cc2ccc(C(=O)O)cc2)OCCCC[C@@H](C)O3)cc1	inactive
CC(C)NC(=O)N(C)C[C@@H]1OCCCC[C@@H](C)Oc2ccc(NC(=O)Nc3ccc(C(F)(F)F)cc3)cc2C(=O)N([C@@H](C)CO)C[C@@H]1C	inactive
C[C@H]1CN([C@@H](C)CO)C(=O)c2cc(NC(=O)Nc3ccc(C(F)(F)F)cc3)ccc2O[C@@H]1CN(C)Cc1ccc(Cl)c(Cl)c1	inactive
Cc1noc(C)c1NC(=O)N(C)C[C@@H]1OCCCC[C@H](C)Oc2ccc(NC(=O)C3CCCCC3)cc2C(=O)N([C@@H](C)CO)C[C@@H]1C	inactive
Cc1ccc(S(=O)(=O)Nc2ccc3c(c2)C(=O)N([C@H](C)CO)C[C@H](C)[C@@H](CN(C)C(=O)Nc2c(C)noc2C)OCCCC[C@H](C)O3)cc1	inactive
COc1ccc(CCNS(=O)(=O)c2cn(C)c(=O)n(C)c2=O)cc1	inactive
C[C@H](CO)N1C[C@H](C)[C@@H](CN(C)Cc2ccc(C(F)(F)F)cc2)Oc2ccc(NC(=O)Nc3ccc(C(F)(F)F)cc3)cc2C1=O	inactive
C[C@H](CO)N1C[C@H](C)[C@@H](CN(C)C(=O)Nc2ccccc2)OCCCC[C@H](C)Oc2ccc(NC(=O)Nc3ccc(F)cc3)cc2C1=O	inactive
